Shown are actives, neighbours in structure and some others; about 1.1% of the full set was active somewhere.
CatG inh: human cathepsin G inhibitors, primary screen, biochemical, pooled compound mixtures, AMC fluorescence; P08311; AID 581, 2007; actives 0.2% (n = 62,000); inhibition, % at 5 µM (by protocol); purified enzyme, AMC-tetrapeptide fluorescence;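 active means inhibition above 20% in each of the two mixture wells holding the compound; inactive means inhibition of 20% or less in either well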;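 further: 0% = enzyme control without mixture and 100% = blank lacking enzyme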
HePTP inh: inhibitors of human HePTP phosphatase, primary screen, biochemical, absorbance, leukemia target; inhibition, % at 20 µM; actives 0.64% (n = 110,000); AID 521, 2006; Tyrosine-protein phosphatase non-receptor type 7 (Homo sapiens), P35236; recombinant HePTP phosphatase activity, OD absorbance; in the data active means inhibition above about 50%;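 further: plate controls were vehicle for no effect and reference inhibitor for full effect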
FXIa mix inh: FXIa protease inhibitors in compound pools, primary screen, biochemical, 10-compound mixtures. purified FXIa, fluorogenic substrate, pooled mixtures. inhibition, % at 5 µM. actives 0.19% (n = 62,000). AID 680, 2007;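 further: each value is inhibition by a whole ten-compound pool holding the compound; 0% = enzyme with no mixture and 100% = wells lacking enzyme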
C1s block: complement C1s protease inhibitors, primary screen, biochemical, 10-compound mixtures; Complement C1s subcomponent (Homo sapiens), P09871; purified C1s, fluorogenic AMC substrate, pooled mixtures; mean inhibition % of two 10-compound mixtures (hits give high values), % at 5 µM (by protocol); actives 0.16% (n = 62,000); AID 538, 2006;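 active means inhibition above 20% in each of the two 10-compound mixture wells holding the compound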;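 further: 0% = enzyme wells lacking compound mixture and 100% = no-enzyme blank wells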
Target sequence (P09871 16-437 limits assumed): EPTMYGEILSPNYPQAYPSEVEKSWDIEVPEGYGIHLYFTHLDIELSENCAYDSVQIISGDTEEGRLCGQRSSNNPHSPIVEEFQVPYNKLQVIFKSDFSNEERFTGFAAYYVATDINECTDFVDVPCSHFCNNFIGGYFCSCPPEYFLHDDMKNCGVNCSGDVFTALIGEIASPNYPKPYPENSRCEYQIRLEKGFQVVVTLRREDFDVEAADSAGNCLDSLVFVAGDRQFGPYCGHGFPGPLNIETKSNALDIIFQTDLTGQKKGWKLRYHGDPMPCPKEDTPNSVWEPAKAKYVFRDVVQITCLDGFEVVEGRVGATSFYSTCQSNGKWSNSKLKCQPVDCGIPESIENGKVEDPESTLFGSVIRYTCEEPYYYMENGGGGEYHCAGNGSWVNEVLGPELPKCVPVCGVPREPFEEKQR
Target sequence (P09871 438-688 limits assumed): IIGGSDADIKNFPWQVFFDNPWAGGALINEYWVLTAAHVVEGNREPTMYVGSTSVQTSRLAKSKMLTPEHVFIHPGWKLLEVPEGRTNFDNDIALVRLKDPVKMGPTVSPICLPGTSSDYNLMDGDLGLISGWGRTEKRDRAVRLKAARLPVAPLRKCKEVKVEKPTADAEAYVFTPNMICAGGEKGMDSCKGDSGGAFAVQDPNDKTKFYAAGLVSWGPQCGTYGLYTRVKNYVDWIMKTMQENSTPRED
FXIIa inh mix: human factor XIIa inhibitors, primary screen, biochemical, pooled compound mixtures, fluorogenic substrate. Coagulation factor XII (Homo sapiens), P00748. purified FXIIa. inhibition, % at 5 µM. actives 0.2% (n = 62,000);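 further: 0% = enzyme without compound and 100% = no enzyme blank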
BAP1 block: inhibitors of BAP1 deubiquitinase, primary screen, biochemical, Ub-AMC fluorescence, kinetic; recombinant BAP1, Ub-AMC hydrolysis fluorescence kinetic; hits give low values; calls only at 20 µM; Ubiquitin carboxyl-terminal hydrolase BAP1 (Homo sapiens), Q92560; AID 436, 2006; actives 0.48% (n = 72,000);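 active means activity remaining at or below 50% of control, provided the compound also passes the data quality filters; inactive means the rest, including low values that fail the filters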;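 further: 100% = DMSO wells rate and 0% = substrate alone blank rate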
Numbers without * were called inactive; i = inactive; · = not tested or not shown; + = active, no number; ! = a repeat was not active. Unless noted, no stated cut-off is given here; in the data, active means inhibition above about 20% (passing the limit was not always enough); inactive means the rest.

SMILES	CatG inh	HePTP inh	FXIa mix inh	C1s block	FXIIa inh mix	BAP1 block
Cc1ccc(C(=O)Nc2ccc(S(=O)(=O)O)c3cc(S(=O)(=O)O)cc(S(=O)(=O)O)c23)cc1NC(=O)c1cccc(NC(=O)Nc2cccc(C(=O)Nc3cc(C(=O)Nc4ccc(S(=O)(=O)O)c5cc(S(=O)(=O)O)cc(S(=O)(=O)O)c45)ccc3C)c2)c1	·	·	·	·	·	+
Cc1sc(NC(=O)/C=C\C(=O)O)nc1-c1ccccc1	·	103*	·	·	·	·
CCC1=NN2C(=N)/C(=C/c3ccc(OCc4ccc(Br)cc4)c(OC)c3)C(=O)N=C2S1	·	101*	·	·	·	·
Cc1ccc(C(=O)NC(=S)NCCCN2CCOCC2)cc1	·	103*	·	·	·	·
COC(=O)CNC(=O)CN(c1ccc(C)cc1C)S(=O)(=O)c1ccccc1	·	9	·	·	·	·
COC(=O)C1=C(C)N(CCc2ccc(OC)c(OC)c2)C(=O)C1	·	96*	·	·	·	·
Cc1noc(NS(=O)(=O)c2ccc(NC(=O)c3cnc4scc(C)n4c3=O)cc2)c1C	-2	-11	11	-16	3	i
COc1cc(NC(=O)c2ccc3c(c2)C(=O)N(c2ccccc2OC)C3=O)c(C(=O)O)cc1OC	·	0	·	·	·	·
CCN1C(=O)NC(c2ccc(SC)cc2)C(C(=O)OCCOC)=C1C (stereo not drawn)	·	-1	·	·	·	·
O=C(Nc1ccccc1-c1nc2ccccc2[nH]1)c1ccc(Cl)cc1Cl	·	-4	·	·	·	·
CCn1cc(C(=O)O)c(=O)c2cc(-c3ccc([N+](=O)[O-])o3)c(Cl)cc21	·	-17	·	·	·	·
Cc1cccc(NC(=O)c2cnc3scc(C)n3c2=O)c1	-12	-13	6	-19	6	i
O=C(Nc1nccs1)c1sc2ccccc2c1Cl	·	82*	·	·	·	·
CC(=O)/C=C(\C)NC(=O)c1sc2ccccc2c1Cl	·	-13	·	·	·	·
CCCOc1cccc(C(=O)Nc2cc3nn(-c4ccc(OC)cc4)nc3cc2C)c1	·	1	·	·	·	·
CCOC(=O)C(C)n1cnc2sc3c(c2c1=O)CCC3 (stereo not drawn)	7	10	1	6	6	i
Cc1ccc(OCc2nn3c(-c4ccco4)nnc3s2)cc1	-3	-6	6	-4	7	i
O=C1C=C(c2cccc([N+](=O)[O-])c2)C(=O)N1c1ccc(Cl)cc1	·	-4	·	·	·	·
CCOC(=O)C1=NN(C(=O)c2cccc([N+](=O)[O-])c2)C(O)(c2ccc(Cl)cc2)C1 (stereo not drawn)	·	104*	·	·	·	·
OCCNC(=S)Nc1ccc2nc(-c3ccccc3)c(-c3ccccc3)nc2c1	·	12	·	·	·	·
O=C(Nc1nc2ccc3ccccc3c2s1)c1ccc(Cl)s1	·	104*	·	·	·	·
CCOC(=O)C1CCN(C(=O)CSc2ccccc2)CC1	13	3	6	65*	6	i
CC(=O)Nc1ccc(NS(=O)(=O)c2ccc(C(C)(C)C)cc2)cc1	·	96*	·	·	·	·
O=C1OC(c2ccc(Cl)cc2)=C/C1=C\c1cccs1	·	39	·	·	·	·
FC(F)(F)c1ccc2nnc(-c3cc(Br)ccc3OCc3ccccc3)n2c1	·	55*	·	·	·	·
SMILES	CatG inh	HePTP inh	FXIa mix inh	C1s block	FXIIa inh mix	BAP1 block
Cc1ccc(/C=C2\SC(=S)N(c3cccc(C)c3C)C2=O)cc1	·	-5	·	·	·	·
CSc1ccccc1C(=O)O/N=C1\CCCc2c1ccc(O)c2C	·	-1	·	·	·	·
COc1ccccc1-c1c(C#N)c(SCC(=O)N2CCCC2)nc(C)c1C(N)=O	25*	-1	7	11	-18	·
CC(C)NC(=O)CN(CCc1ccccc1)S(C)(=O)=O	14	6	10	8	22*	i
c1ccc(OCCCCn2ccnc2)cc1	·	-9	·	·	·	·
O=C(O)c1cccc(NC2=C(Cl)C(=O)N(c3ccc(Cl)cc3)C2=O)c1	·	104*	·	·	·	·
COc1ccc(-n2cnc3c(sc4nccc(N(C)C)c43)c2=O)cc1	-4	105*!	-1	1	-17	i
COc1ccc(CCNC(=O)/C=C/c2ccc([N+](=O)[O-])cc2)cc1	·	75*	·	·	·	·
O=c1[nH]c2cc3c(cc2cc1CN(Cc1cccs1)Cc1nnnn1Cc1ccco1)OCCO3	6	6	3	-15	-6	i
CC1(C)C(C=C(Cl)Cl)C1C(=O)ON1C(=O)CCC1=O (stereo not drawn)	·	-13	·	·	·	·
Nc1cc(-c2ccc(Br)cc2)nn1-c1ccccc1	·	11	·	·	·	·
O=c1cc(-c2ccccc2)nc2nc(-c3ccccc3)[nH]n12	10	38	6	44*	11	i
Cc1c(-c2ccc(Cl)cc2Cl)nc2ccccc2c1C(=O)NCc1ccc2c(c1)OCO2	·	103*	·	·	·	·
O=C(O)CCCC(=O)Nc1ccccc1C(=O)O	10	5	7	49*	1	i
Cc1c(NC(=O)C2Cc3ccccc3CN2C(=O)c2ccco2)c(=O)n(-c2ccccc2)n1C (stereo not drawn)	14	11	7	21*	-9	i
COc1ccc(C2C=C(c3ccccc3)Nc3nc(CCCO)nn32)cc1 (stereo not drawn)	10	8	41*	-26	9	·
COC(=O)c1c(-c2ccc(F)cc2)csc1NC(=O)C1CCCCC1C(=O)O (stereo not drawn)	·	0	·	·	·	·
COc1cc(C=C2C(=O)NC(=S)NC2=O)cc(Br)c1O	·	-4	·	·	·	·
O=C(N/N=C\c1ccccc1Br)c1cnccn1	·	8	·	·	·	·
O=C(O)c1ccc(Cl)c(-c2ccc(/C=N\Nc3ccc([N+](=O)[O-])cn3)o2)c1	·	54*	·	·	·	·
N#Cc1c(C(F)(F)F)cc(-c2cccs2)nc1SCC(=O)Nc1ccc(S(N)(=O)=O)cc1	·	73*	·	·	·	·
COc1ccc(Cl)cc1NC(=O)CCN1C(=O)c2ccccc2C1=O	·	5	·	·	·	·
COc1ccc(CC(=O)OCc2cc3ccccc3[nH]c2=O)cc1	-9	-8	-3	67*	13	i
O=c1oc2cc([N+](=O)[O-])ccc2nc1/C=C(\O)c1cccs1	·	76*	·	·	·	·
O=C1OC(c2ccc(Cl)cc2)=C/C1=C\c1ccco1	·	51*	·	·	·	·
SMILES	CatG inh	HePTP inh	FXIa mix inh	C1s block	FXIIa inh mix	BAP1 block
Cc1cc(C)cc(N2CCCn3c2nc2c3c(=O)n(CCN3CCOCC3)c(=O)n2C)c1	5	11	23*	0	13	i
C=CCNC(=O)c1ccc(C)cc1Cl	9	8	-6	5	4	i
COc1cc(C=O)ccc1Oc1ccc([N+](=O)[O-])cc1	·	-12	·	·	·	·
CCOc1cc(/C=c2/sc3nc4ccccc4n3c2=O)cc(I)c1OCC	·	-3	·	·	·	·
COc1ccc(C(=O)NCCSCc2ccc(Br)cc2)cc1	·	1	·	·	·	·
O=C(/C=C/c1ccco1)Nc1cc(Cl)ccc1Cl	·	55*	·	·	·	·
CC1CCN(S(=O)(=O)c2ccc(NC(=O)CN3CCN(c4ccccc4)CC3)cc2)CC1	7	-3	11	9	0	i
O=C(NCc1ccco1)C(Cc1ccccc1)N1C(=O)c2ccccc2C1=O (stereo not drawn)	-2	9	26*	1	4	i
